Reference: PubChem BioAssay AID2242 (National Center for Advancing Translational Sciences (NCATS), 2010)
The campaign covered roughly 200,000 compounds. About 720 (0.36%) were called active. Inconclusive results (about 8%) are left out. Calls follow the shape of the dose curve; as a rule, active = well fitted activation curve with a large enough effect; inconclusive = small, poorly fitted or top-dose-only effect, or effect the other way, or another doubt; inactive = flat fitted curve, though single readings scatter. This is one part of the list.
Also: nearly all actives have a fitted effect of over 80% in size.
Potency is read from the fitted curve at half-maximal effect.

What follows are molecules tested against Lysosomal alpha-glucosidase (Homo sapiens) (UniProt P10253) (assay: qHTS Assay for Activators of Human alpha-Glucosidase as a Potential Chaperone Treatment of Pompe Disease). Conditions: purified enzyme, 4-MU-alpha-glucoside fluorescence, 20 min; series mostly up to 76.9 µM.
How it was run: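 Compounds titrated up to 77 uM against 4 nM enzyme and 400 uM methylumbelliferyl substrate at room temperature, 20 min, pH 5.0. Basic stop, then 4-methylumbelliferone fluorescence (365/440 nm) normalized to no-enzyme and enzyme controls; Hill-equation AC50.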
In the case of `CCN1CCN(CCCNC(=O)c2cc3cc4ccc(OC)cc4nc3o2)CC1`, the Potency is reported as 35.5 µM (active). `COc1ccc2cc3cc(C(=O)NCCCN4CCOCC4)oc3nc2c1` was tested, and the Potency was 35.5 µM (active). `CCCSc1nc2sc3c(c2c(=O)[nH]1)CCN(Cc1ccccc1)C3` was tested, and the Potency was 31.6 µM (active). With `COC(=O)c1sc2ccccc2c1N` the Potency was 39.8 µM (active). In the case of `COC(=O)c1ccncc1N`, the Potency is reported as 35.5 µM (active). With `COC(=O)c1sc2cnccc2c1N` the Potency was 35.5 µM (active). For `Cc1ccc(-n2c(N)c(S(=O)(=O)c3ccccc3)c3nc4ccccc4nc32)cc1`, the Potency was 25.1 µM (active). With `Cc1ccc(S(=O)(=O)c2c(N)n(CCCO)c3nc4ccccc4nc23)cc1` the Potency was 35.5 µM (active). In the case of `Cc1cccc(S(=O)(=O)c2c(N)n(-c3ccccc3)c3nc4ccccc4nc23)c1`, the Potency is reported as 35.5 µM (active). With `Cc1ccc(S(=O)(=O)c2c(N)n(CC3CCOC3)c3nc4ccccc4nc23)cc1` (configuration not stated) the Potency was 35.5 µM (active). For `Nc1c(S(=O)(=O)c2ccccc2)c2nc3ccccc3nc2n1C1CC1`, the Potency was 28.2 µM (active). With `Cc1ccc(S(=O)(=O)c2c(N)n(C)c3nc4ccccc4nc23)cc1` the Potency was 25.1 µM (active). In the case of `Nc1c(S(=O)(=O)c2ccccc2)c2nc3ccccc3nc2n1CCN1CCOCC1`, the Potency is reported as 39.8 µM (active). In the case of `Nc1c(S(=O)(=O)c2ccccc2)c2nc3ccccc3nc2n1Cc1ccco1`, the Potency is reported as 28.2 µM (active). In the case of `COCCCn1c(=NC(=O)c2ccncc2)c(C#N)cc2c(=O)n3cccc(C)c3nc21`, the Potency is reported as 35.5 µM (active). `COCCCn1c(=NC(=O)c2ccccc2)c(C#N)cc2c(=O)n3cccc(C)c3nc21` was tested, and the Potency was 39.8 µM (active). With `Cc1cccn2c(=O)c3cc(C#N)c(=NC(=O)c4ccncc4)n(CCCOC(C)C)c3nc12` the Potency was 35.5 µM (active). `CCC12OC(=N)C(C#N)(C1C)C(C#N)(C#N)C(c1ccccc1)O2` (configuration not stated) was tested, and the Potency was 39.8 µM (active). With `CCC1OC2(C)OC(=N)C1(C#N)C(C#N)(C#N)C2c1ccccc1` (configuration not stated) the Potency was 35.5 µM (active). For `CC(=O)Nc1ccc(S(=O)(=O)C(C#N)c2nc3ccccc3nc2NCCO)cc1` (configuration not stated), the Potency was 35.5 µM (active). With `CC(=O)Nc1ccc(S(=O)(=O)C(C#N)c2nc3ccccc3nc2NCCCO)cc1` (configuration not stated) the Potency was 31.6 µM (active). With `Cc1ccc(S(=O)(=O)NC(C(=O)Oc2ccc3ccc(=O)oc3c2)c2ccccc2)cc1` (configuration not stated) the Potency was 35.5 µM (active). In the case of `Cc1ccc(S(=O)(=O)NC(C(=O)Oc2ccc3c(C)c(Cl)c(=O)oc3c2)c2ccccc2)cc1` (configuration not stated), the Potency is reported as 28.2 µM (active). In the case of `Cc1ccc(S(=O)(=O)NC(C(=O)Oc2cc3oc(=O)cc(C)c3cc2Cl)C(C)C)cc1` (configuration not stated), the Potency is reported as 31.6 µM (active). In the case of `CC(NC(=O)OC(C)(C)C)C(=O)Oc1ccc2ccc(=O)oc2c1` (configuration not stated), the Potency is reported as 31.6 µM (active). For `O=C(Oc1ccc2ccc(=O)oc2c1)C1CCCCC1`, the Potency was 35.5 µM (active). `CC(C)(C)OC(=O)NCCC(=O)Oc1ccc2ccc(=O)oc2c1` was tested, and the Potency was 35.5 µM (active). With `Cc1c(CCC(=O)O)c(=O)oc2cc(O)ccc12` the Potency was 35.5 µM (active). `CCOC(=O)CCc1c(C)c2ccc(O)cc2oc1=O` was tested, and the Potency was 35.5 µM (active). In the case of `Cc1ccccc1C(=O)N=c1c(C#N)cc2c(=O)n3cccc(C)c3nc2n1Cc1ccco1`, the Potency is reported as 35.5 µM (active). With `Cc1cccc(C(=O)N=c2c(C#N)cc3c(=O)n4cccc(C)c4nc3n2Cc2ccco2)c1` the Potency was 35.5 µM (active). With `Clc1ccc(N2N=C(c3cccs3)CC2c2ccco2)cc1` (configuration not stated) the Potency was 35.5 µM (active). With `Fc1ccc(N2N=C(c3cccs3)CC2c2ccco2)c(F)c1` (configuration not stated) the Potency was 31.6 µM (active). With `O=c1oc2ccccc2c2c1SC(C(F)(F)F)C2` (configuration not stated) the Potency was 31.6 µM (active). For `O=S(=O)(O)c1ccc(N2N=C(c3ccccc3)CC2c2ccccc2)cc1` (configuration not stated), the Potency was 35.5 µM (active). For `NS(=O)(=O)c1ccc(N2N=C(c3ccc(Br)cc3)CC2c2ccc(F)cc2)cc1` (configuration not stated), the Potency was 31.6 µM (active). In the case of `COc1ccc(C2CC(c3ccccc3)=NN2c2ccc(Cl)c(C(=O)O)c2)cc1` (configuration not stated), the Potency is reported as 28.2 µM (active). With `NS(=O)(=O)c1ccc(N2N=C(c3ccccc3)CC2c2ccccc2)cc1` (configuration not stated) the Potency was 31.6 µM (active). With `NS(=O)(=O)c1ccc(N2N=C(c3ccccc3)CC2c2cccc(F)c2)cc1` (configuration not stated) the Potency was 35.5 µM (active). With `NS(=O)(=O)c1ccc(N2N=C(c3ccccc3)CC2c2ccc(F)cc2)cc1` (configuration not stated) the Potency was 31.6 µM (active). With `CCc1ccc(C2=NN(c3ccc(S(N)(=O)=O)cc3)C(c3ccc(F)cc3)C2)cc1` (configuration not stated) the Potency was 31.6 µM (active). For `COc1ccc(C2CC(c3ccccc3)=NN2c2ccc(S(N)(=O)=O)cc2)cc1OC` (configuration not stated), the Potency was 31.6 µM (active).
